In PubChem BioAssay (EPA / NIEHS):
Results filed as inconclusive are left out. The source made the active and inactive calls. How the source made its calls, unless noted: active means hit-call score of the fitted dose curve at least 0.9, where 1 is the maximum; inconclusive means response in the unintended direction; inactive means score below 0.9.

What was measured:
[1] = CCTE_Mundy_HCI_iCellGluta_NOG_NeuriteLength: CCTE's Neurite Outgrowth Assay in iCellGluta cells for Neurite Length, Mundy Lab (AID 2284318)
Method in brief: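 Automated high-content imaging of betaIII-tubulin (Alexa Fluor-488) and Hoechst-stained cells gave neurite length, normalized to the DMSO baseline.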

[2] = test system: TTR (gene 7276); experiment: CCTE_GLTED_hTTR_0.5uM: CCTE's human Transthyretin (hTTR) Inhibition Assay, with 0.5uM TTR, Great Lakes Toxicology and Ecology Division (GLTED) Lab (AID 2284320; active means hit-call score of the fitted dose curve at least 0.9, where 1 is the maximum; inactive means score below 0.9)
Method in brief: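 Probe (ANSA) displacement from 0.5 uM human transthyretin was followed by fluorescence (ex 380, em 475) after a 2 h incubation with chemical. Activity was scored as signal loss and fitted positively relative to DMSO.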

[3] = CCTE_Mundy_HCI_iCellGluta_NOG_NeuronCount: CCTE's Neurite Outgrowth Assay in iCellGluta cells for Neuron Count, Mundy Lab (AID 2284340);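 further: cells fixed about 48 h after compound addition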
Method in brief: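 Neuron count read by automated high-content imaging of Hoechst 33342 and betaIII-tubulin/Alexa Fluor-488 labelling in human iPSC glutamatergic neurons. Activity fitted relative to DMSO.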

[4] = IUF_NPC2-5_viability_120hr: Viability Assessment at 120 hours in the Leibniz Research Institute for Environmental Medicine (IUF) Neural Progenitor Cell Migration and Differentiation Assay (NPC2-5) (AID 2284312; active means hit-call score of the fitted dose curve at least 0.9, where 1 is the maximum; inactive means score below 0.9)
Method in brief: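 Human fetal (GW 16-19) neural progenitor spheres of 0.3 mm were plated on poly-D-lysine/laminin in N2 differentiation medium and exposed from day 0 for 120 h, with half-medium refresh at day 3. Viability was read as alamar blue resazurin-to-resorufin fluorescence against DMSO.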

[5] = IUF_NPC1_cytotoxicity_72hr: Cytotoxicity Assessment at 72 hours in the Leibniz Research Institute for Environmental Medicine (IUF) Neural Progenitor Cell Proliferation Assay (NPC1) (AID 2284332);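 further: rising LDH signal means more cytotoxicity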
Method in brief: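 Cytotoxicity by LDH membrane-integrity assay on medium supernatants, fluorescence via resazurin reduction, after 3-day single exposure of primary hNPC spheres at 37C, pH 7.2-7.6 with growth factors. Fitted upward against baseline.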

[6] = CCTE_Deisenroth_5AR_NBTE_donor: CCTE's 5alpha-reductase NanoBRET Target Engagement Assay […], Deisenroth Lab (AID 2284319; active means hit-call score of the fitted dose curve at least 0.9, where 1 is the maximum; inactive means score below 0.9); settings: actives raise or lower the signal
Method in brief: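 HEK293T cells were reverse transfected with an SRD5A2-NanoLuc vector for 20 h, exposed to test chemical (8 points, 10 nM - 29.9 uM) for 3 h, then testosterone tracer for 2 h more. Donor luminescence (460 nm) was read; bidirectional fit versus DMSO.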

[7] = CCTE_Deisenroth_5AR_NBTE_acceptor: CCTE's 5alpha-reductase NanoBRET Target Engagement Assay - Autofluorescence Screen, Deisenroth Lab (AID 2284321; active means hit-call score of the fitted dose curve at least 0.9, where 1 is the maximum; inactive means score below 0.9;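 further: compound fluorescence in the acceptor channel under 460 nm excitation flags autofluorescence artifacts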); settings: actives raise or lower the signal
Method in brief: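 Autofluorescence check: ToxCast chemicals, nominal 100 uM, excitation 460 nm, n=3 runs. Acceptor fluorescence endpoint, bidirectional fit relative to DMSO. Parent assay in HEK293T, 5 h post-dose.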

[8] = test system: SRD5A2 (gene 6716); experiment: CCTE_Deisenroth_5AR_NBTE_ratio: CCTE's 5alpha-reductase NanoBRET Target Engagement Assay - Ratio, Deisenroth Lab (AID 2284322; active means hit-call score of the fitted dose curve at least 0.9, where 1 is the maximum; inactive means score below 0.9); settings: actives raise or lower the signal
Method in brief: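 HEK293T cells transiently expressing an SRD5A2-NanoLuc fusion (20 h post-transfection) were exposed to test chemical (10 nM - 29.9 uM, 8 points) for 3 h, then testosterone tracer for a further 2 h. Acceptor/donor BRET ratio was fitted bidirectionally against DMSO baseline.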

[9] = VALA_TUBHUV_Agonist_CellCount: Viability Assessment in the VALA Sciences human Umbilical Vein Endothelial Tubule Formation (TUBHUV) Agonism Assay (AID 2284309)
Method in brief: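 Viability endpoint by fluorescent imaging of fixed nuclear/CD31-stained HUVEC–HDF co-cultures. Readout is cell count, fitted upward against 0.1% DMSO. Compound exposure was 72 h in 10 ng/ml VEGF, after 3-day co-culture priming.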

[10] = VALA_TUBIPS_Agonist_TubuleLength: VALA Sciences human iPS-derived Endothelial Tubule Formation (TUBIPS) Agonism Assay (AID 2284311)
Method in brief: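 Agonist-mode readout is the gain in imaged tubule length versus DMSO baseline. It was measured by fluorescence high-content imaging 72 h after dosing human iPSC-derived endothelial cells.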

[11] = VALA_TUBIPS_Antagonist_TubuleLength: VALA Sciences human iPS-derived Endothelial Tubule Formation (TUBIPS) Antagonist Assay (AID 2284313)
Method in brief: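 Tubule length was quantified by high-content imaging of CD31- and nuclear-stained cells, with 0.1% DMSO as neutral and 100 uM suramin as inhibition control. Compounds were applied for 3 days, in 10 ng/ml VEGF, to cultures pre-grown 3 days.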

[12] = VALA_MIGHUV2_WoundArea: VALA Sciences human Umbilical Vein Endothelial Cell Migration (MIGHUV) Assay, Area of Scratch Wound after Recovery (AID 2284316)
Method in brief: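 Wound-area endpoint read by fluorescence imaging of Hoechst-stained nuclei after a 24 h recovery period following scratch of HUVEC monolayers (9000 cells/well). Chemicals dosed within 30 min post-scratch, triplicate 6-point series, 0.1% DMSO vehicle; Cytochalasin D positive control.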

[13] = VALA_TUBIPS_Antagonist_CellCount: Viability Assessment in the VALA Sciences human iPS-derived Endothelial Tubule Formation (TUBIPS) Antagonism Assay (AID 2284335)
[14] = VALA_MIGHUV1_ScratchOnly_WoundArea: VALA Sciences human Umbilical Vein Endothelial Cell Migration (MIGHUV) Assay, Area of Scratch Wound Inhibited Recovery (AID 2284336)
Method in brief: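 Wound area remaining after 24 h recovery imaged by Hoechst nuclear fluorescence in scratched HUVEC cultures, chemicals added within 30 min of scratching across a 6-point series. Gain of signal fitted against 0.1% DMSO; cytochalasin D positive control.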

[15] = VALA_TUBHUV_Agonist_TubuleLength: VALA Sciences human Umbilical Vein Endothelial Tubule Formation (TUBHUV) Agonism Assay (AID 2284337)
Method in brief: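 Tubule length quantified by CD31 immunofluorescence imaging after fixation. HUVEC-HDF co-cultures (1:3) pre-grown 3 days with 10 ng/ml VEGF, then dosed 3 days in VEGF medium; 0.1 % DMSO vehicle baseline.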

[16] = VALA_TUBIPS_Agonist_CellCount: Viability Assessment in the VALA Sciences human iPS-derived Endothelial Tubule Formation (TUBIPS) Agonism Assay (AID 2284338)
[17] = CCTE_Deisenroth_DEVTOX-GLR_legacy_CellCount: (Legacy) Viability Assessment in CCTE's DevTox GLR-Endo Assay, Deisenroth Lab (AID 2284331; active means hit-call score of the fitted dose curve at least 0.9, where 1 is the maximum; inactive means score below 0.9); settings: actives raise or lower the signal
Method in brief: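 RUES2-GLR human pluripotent cells were seeded 24 h, then differentiated 48 h with two compound doses at 24 h intervals (10-point, 1 nM - 200 uM). Fixed nuclei were imaged and counted; bidirectional fitting versus 0.2% DMSO.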

[18] = TAMU_PeakParms_SingleDonor1434_Asystole: Texas A&M University (TAMU) 1.5-hr Human Induced Pluripotent Stem Cell (iPSC)-derived Cardiomyocytes Calcium (Ca+2) Flux Assay for Cardiotoxicity: Asystole (quiescence of beating) (AID 2284328)
Method in brief: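 Human iPSC-derived cardiomyocytes (donor 1434) were exposed to 0.2, 1, 10 and 100 uM compound in 0.5% DMSO for 90 min at 37C. Ca2+-dye fluorescence gave average peak frequency; POD is EC95, a 95% beat-rate drop versus DMSO.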

[19] = test system: Brachyury (BRA) Protein Expression, Deisenroth Lab, TBXT (gene 6862); experiment: CCTE_Deisenroth_DEVTOX-GLR_legacy_Bra: (Legacy) CCTE's DevTox GLR-Endo Assay Evaluation of Brachyury (BRA) Protein Expression, Deisenroth Lab (AID 2284329; active means hit-call score of the fitted dose curve at least 0.9, where 1 is the maximum; inactive means score below 0.9)
Method in brief: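 High-content imaging of fixed RUES2-GLR cells after a 48-hour differentiation with two compound exposures yields percent cells whose Bra signal exceeds pluripotent control median by 5x BMAD; values are baseline-corrected to DMSO.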

[20] = test system: IYD (gene 389434); experiment: CCTE_GLTED_hIYD: CCTE's human Iodotyrosine Deiodinase (xIYD) Inhibition Assay, Great Lakes Toxicology and Ecology Division (GLTED) Lab (AID 2284317);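 further: cell-free human IYD enzyme made in baculovirus insect cells; iodide freed from monoiodotyrosine measured by cerium arsenite color change at 420 nm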
Method in brief: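 In the IYD assay, iodide released from MIT by insect-cell-expressed human enzyme was quantified after 3 h via Sandell-Kolthoff rate at 420 nm, with plate-wise normalization to MNT and solvent controls.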

Structure (SMILES): O=P(O)(O)CCC(F)(F)C(F)(F)C(F)(F)C(F)(F)C(F)(F)C(F)(F)F
- outcome [1]: inactive
- AC50 [2]: 6.47 µM (active)
- outcome [3]: inactive

Structure (SMILES): O=C(O)CCC(F)(F)C(F)(F)C(F)(F)C(F)(F)C(F)(F)C(F)(F)F
- AC50 [2]: 3.66 µM (active)

Structure (SMILES): O=C(CC(=O)C(F)(F)C(F)(F)C(F)(F)F)c1cccs1
- outcome [1]: inactive
- AC50 [2]: 0.193 µM (active)

Structure (SMILES): CC(C)c1c(C(=O)Nc2ccccc2)c(-c2ccccc2)c(-c2ccc(F)cc2)n1CC[C@@H](O)C[C@@H](O)CC(=O)O
- outcome [4]: inactive
- AC50 [1]: 0.0462 µM (active)
- outcome [5]: inactive
- AC50 [3]: 10.1 µM (active)

Structure (SMILES): COc1cc([N+](=O)[O-])ccc1N
- outcome [6]: inactive
- outcome [7]: inactive
- AC50 [8]: 50 µM (active)

Structure (SMILES): O=C(CCCN1CCC(O)(c2ccc(Cl)cc2)CC1)c1ccc(F)cc1
- outcome [9]: inactive
- outcome [10]: inactive
- outcome [4]: inactive
- outcome [11]: inactive
- outcome [12]: inactive
- outcome [5]: inactive
- outcome [13]: inactive
- outcome [14]: inactive
- outcome [15]: inactive
- outcome [16]: inactive

Structure (SMILES): CN(C)CCOC(c1ccccc1)c1ccccc1
- AC50 [17]: 63.9 µM (active)

Structure (SMILES): CC(=O)Nc1ccc(O)cc1
- outcome [4]: inactive
- outcome [18]: inactive
- outcome [19]: inactive
- outcome [17]: inactive
- outcome [5]: inactive

Structure (SMILES): CCCCCCCCCCCCOS(=O)(=O)O
- AC50 [6]: 50 µM (active)
- AC50 [7]: 44.8 µM (active)
- AC50 [8]: 83.9 µM (active)

Structure (SMILES): Cc1cc(Cc2cc(C)cc(C(C)(C)C)c2O)c(O)c(C(C)(C)C)c1
- AC50 [20]: 24.2 µM (active)

Structure (SMILES): CCc1ccccc1O
- outcome [6]: inactive
- outcome [7]: inactive
- outcome [8]: inactive

Structure (SMILES): CCCCCCCCCCCCOC(=O)c1cc(O)c(O)c(O)c1
- AC50 [20]: 22.9 µM (active)
